The text below walks through data of PubChem BioAssay (Tox21).

Values joined by “and” are separate entries in the source; they are usually repeats but may differ in a detail not shown here. Equal values may be shown once. Results filed as inconclusive are left out. The source holds several records for some structures; these can differ, active in one and inactive in another. Active and inactive are the calls of the source. Unless noted, the call rests on the fitted dose curve; in most records, active means well fitted curve in the direction sought with a large enough effect in the repeat runs; inconclusive means weak or mixed curves; inactive means no such curve, though single readings can be large; an effect the other way counts as inactive or inconclusive.

Experiment [1] in a line: qHTS assay to identify small molecule antagonists of the glucocorticoid receptor (GR) signaling pathway - cell viability counter screen (AID 720693). Further: nearly all actives have a fitted effect of over 55% in size. A general note: Quantitative high-throughput screening tests each substance at several concentrations.
Experiment [2] in a line: qHTS assay for identifying genotoxic compounds that show differential cytotoxicity against isogenic chicken DT40 cell lines with known DNA damage response pathways - wild type cell line (AID 743012). Further: nearly all actives have a fitted effect of over 60% in size. Further: potency means the concentration at half of the fitted maximal effect. An outline of the steps: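 CellTiter-Glo luminescence readout of viability in wild type DT40 cells after 40 h compound exposure at 37 C/5% CO2; 300 cells/well; reagent incubated 30 min at room temperature before reading.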

Experiment [3] is described as follows: qHTS assay for identifying genotoxic compounds that show differential cytotoxicity against isogenic chicken DT40 cell lines with known DNA damage response pathways - Rev3 mutant cell line (AID 743014). Further: nearly all actives have a fitted effect of over 55% in size. Further: potency means the concentration at half of the fitted maximal effect.
A short description of experiment [4]: qHTS assay for identifying genotoxic compounds that show differential cytotoxicity against isogenic chicken DT40 cell lines with known DNA damage response pathways - Rad54/Ku70 mutant cell line (AID 743015). Further: nearly all actives have a fitted effect of over 60% in size. Further: potency means the concentration at half of the fitted maximal effect.
Experiment [5] can be described thus: qHTS assay to identify small molecule antagonists of the androgen receptor (AR) signaling pathway - cell viability counter screen (AID 743033; further: nearly all actives have a fitted effect of over 45% in size).
Experiment [6] is described as follows: qHTS assay to identify small molecule antagonists of the androgen receptor (AR) signaling pathway using the MDA cell line - cell viability counter screen (AID 743041; further: nearly all actives have a fitted effect of over 45% in size; further: potency means the concentration at half of the fitted maximal effect). In outline: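 Cytotoxicity counter screen: MDA-kb2 AR-luc cells, compound + R1881, 16 h, 37C, 0% CO2; CellTiter-Fluor added at 15.5 h, fluorescence read after 30 min.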
A short description of experiment [7]: qHTS assay to identify small molecule antagonists of the thyroid receptor (TR) signaling pathway - cell viability counter screen (AID 743064). Further: nearly all actives have a fitted effect of over 50% in size. Further: potency means the concentration at half of the fitted maximal effect. In outline:
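Rat GH3 pituitary tumor cells stably expressing two TR response elements driving luciferase were plated, rested 4 h, then dosed with library compounds and T3 (1 nM final). After 23.5 h at 37 °C, CellTiter-Fluor was added for 30 min and fluorescence recorded.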

The nature of experiment [8]: qHTS assay to identify small molecule antagonists of the thyroid receptor (TR) signaling pathway (AID 743065). Further: nearly all actives have a fitted effect of over 55% in size. Further: potency means the concentration at half of the fitted maximal effect. On activity, negative = inhibition: series mostly up to about 70 µM. An outline of the steps: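 GH3.TRE-Luc rat pituitary cells (two TREs driving luciferase) were dosed with compound, then stimulated with 1 nM T3 (final) for 23.5 h at 37 C. ONE-Glo luminescence was the read-out, with CellTiter-Fluor fluorescence as the cytotoxicity counter-screen.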

Experiment [9] concerns thyroid hormone receptor (rat, GH3 cells). In words: qHTS assay to identify small molecule agonists of the thyroid receptor (TR) signaling pathway (AID 743066; calls by dose curve).
The target in experiment [10] is Estrogen receptor (Homo sapiens) (UniProt P03372). In words: qHTS assay to identify small molecule antagonists of the estrogen receptor alpha (ER-alpha) signaling pathway (AID 743069; active means well fitted curve in the direction sought with a large enough effect in the signal ratio in the repeat runs, not every such curve was filed as active; the % refers to the signal ratio). An outline of the steps:
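Beta-lactamase FRET fluorescence is read after 2 hr at room temperature with LiveBLAzer B/G substrate. Before that, ER-alpha-bla HEK293 cells sit 4 hr after plating, then receive compound plus 17beta-estradiol and incubate 18 hr at 37C.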

Experiment [11] is described as follows: qHTS assay to identify small molecule antagonists of the estrogen receptor alpha (ER-alpha) signaling pathway - cell viability counter screen (AID 743074; calls by dose curve;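 further: HEK293 cells carrying ER-alpha-UAS-bla reporter stimulated with 17beta-estradiol; nearly all actives have a fitted effect of over 45% in size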).
For experiment [12], the target named is Estrogen receptor (Homo sapiens) (UniProt P03372). In words: qHTS assay to identify small molecule agonists of the estrogen receptor alpha (ER-alpha) signaling pathway (AID 743075; calls by dose curve;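 further: HEK293 GripTite cells with ER-alpha and UAS-driven beta-lactamase reporter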; further: potency means the concentration at half of the fitted maximal effect).
Sequence of Estrogen receptor (Homo sapiens) (P03372 whole entry, looked up): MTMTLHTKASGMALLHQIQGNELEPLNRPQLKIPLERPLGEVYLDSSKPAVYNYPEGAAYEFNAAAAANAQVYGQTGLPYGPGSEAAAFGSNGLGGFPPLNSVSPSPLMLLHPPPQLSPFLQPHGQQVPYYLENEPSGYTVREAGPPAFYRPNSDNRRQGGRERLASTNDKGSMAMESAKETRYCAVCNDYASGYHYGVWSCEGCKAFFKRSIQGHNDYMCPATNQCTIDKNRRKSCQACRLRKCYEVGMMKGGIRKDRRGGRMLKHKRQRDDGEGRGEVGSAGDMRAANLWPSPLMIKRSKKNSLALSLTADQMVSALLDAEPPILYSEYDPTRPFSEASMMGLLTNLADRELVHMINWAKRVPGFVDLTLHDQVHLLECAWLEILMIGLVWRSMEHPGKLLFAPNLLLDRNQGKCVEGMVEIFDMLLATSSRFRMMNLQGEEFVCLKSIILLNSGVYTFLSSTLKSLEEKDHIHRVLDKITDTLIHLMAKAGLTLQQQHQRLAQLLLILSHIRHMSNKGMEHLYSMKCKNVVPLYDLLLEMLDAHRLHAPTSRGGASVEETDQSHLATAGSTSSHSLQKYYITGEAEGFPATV
The target is the same in experiment [13]. The experiment in a line: qHTS assay to identify small molecule agonists of the estrogen receptor alpha (ER-alpha) signaling pathway using the BG1 cell line (AID 743079). Further: nearly all actives have a fitted effect of over 20% in size.
Experiment [14] in a line: qHTS assay to identify small molecule antagonists of the estrogen receptor alpha (ER-alpha) signaling pathway using the BG1 cell line - cell viability counter screen (AID 743081).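 Further: compound given together with 17beta-estradiol as the ER stimulus; series mostly up to about 70 µM; nearly all actives have a fitted effect of over 45% in size.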
The next experiment deals with Aromatase (Homo sapiens) (UniProt P11511). In words: qHTS assay to identify aromatase inhibitors (AID 743083). Further: series mostly up to about 70 µM; nearly all actives have a fitted effect of over 55% in size.
Sequence of Aromatase (Homo sapiens) (P11511 whole entry, looked up): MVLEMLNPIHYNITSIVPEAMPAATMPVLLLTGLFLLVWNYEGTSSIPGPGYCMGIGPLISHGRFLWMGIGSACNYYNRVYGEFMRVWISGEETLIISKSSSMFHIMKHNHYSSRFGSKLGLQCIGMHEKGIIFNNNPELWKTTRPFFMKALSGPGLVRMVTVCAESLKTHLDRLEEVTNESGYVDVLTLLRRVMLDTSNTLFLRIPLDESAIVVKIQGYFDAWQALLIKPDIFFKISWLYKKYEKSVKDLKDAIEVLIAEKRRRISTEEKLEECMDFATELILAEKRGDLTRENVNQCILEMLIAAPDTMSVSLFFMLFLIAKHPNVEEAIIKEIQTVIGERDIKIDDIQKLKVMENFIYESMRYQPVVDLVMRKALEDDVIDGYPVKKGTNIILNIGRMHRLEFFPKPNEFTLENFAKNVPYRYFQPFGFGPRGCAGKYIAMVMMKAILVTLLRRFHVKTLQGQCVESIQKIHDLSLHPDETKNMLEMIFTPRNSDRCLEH
Experiment [15] is described as follows: qHTS assay to identify small molecule antagonists of the estrogen receptor alpha (ER-alpha) signaling pathway using the BG1 cell line (AID 743080; calls by dose curve;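 further: BG1 cells stimulated with 17beta-estradiol alongside compound; series mostly up to about 70 µM; nearly all actives have a fitted effect of over 25% in size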). In outline: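 BG1-Luc-4E2 cells (endogenous full-length ER-alpha, 4xERE luciferase) hormone-starved 5 days in charcoal-stripped FBS, plated 4,000/well for 24 h, then compound plus 17beta-estradiol for 21.5 h at 37 C; ONE-Glo luminescence read.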
On the % scale 0 is the no-effect control and ±100 the full control effect.

Consider `C=C(CC)C(=O)c1ccc(OCC(=O)O)c(Cl)c1Cl`, for which the Potency result in experiment [1], in experiment [5], in experiment [10], in experiment [11], in [13] and in [14] was “inactive” each time. Further, in the experiment with Aromatase (Homo sapiens), the Potency entry was “inactive”. Besides, the Potency was 18.8 µM (active) and 43 µM (active) in [2]; 26.6 µM (active) and 48.2 µM (active) in experiment [3]; 29.8 µM (active) and 48.2 µM (active) in experiment [4]; 54.1 µM (active) in experiment [6]; 68.1 µM (active) in experiment [7]; 26.6 µM (active) and 54.1 µM (active) in experiment [8]. Also, the Potency result in experiment [12] was “inactive and 68.7 µM [fluorescent] (active)”. For the same molecule, the call in experiment [9] was inactive.

For `CCCCCc1ccc(Cl)cc1`, the Potency entry in [1], in experiment [2], in experiment [3], in experiment [4], in experiment [5] and in experiment [6] was “inactive” throughout. In addition, the Potency entry in experiment [7], in experiment [8], in experiment [10], in experiment [11], in experiment [12] and in experiment [13] was “inactive” each time. For the same molecule, the Potency result (in [15]; in experiment [14]; with Aromatase (Homo sapiens)) was “inactive” each time. Also, in [9], the molecule was classed as inactive.

On to `Clc1ccnc(Cl)n1`, for which the Potency result in experiment [1], in experiment [2], in experiment [3], in experiment [4], in [5] and in [6] was “inactive” each time. For the same molecule, the Potency result in [7], in experiment [8], in experiment [10], in experiment [11], in experiment [12] and in experiment [13] was “inactive” in each case. In addition, the Potency entry (in [15]; in experiment [14]; with Aromatase (Homo sapiens)) was “inactive” throughout. Moreover, the molecule was classed as inactive in experiment [9].

In the case of `CC(C)(c1cc(Br)c(OCC(Br)CBr)c(Br)c1)c1cc(Br)c(OCC(Br)CBr)c(Br)c1` (configuration not stated), the Potency entry in experiment [1], in experiment [2], in experiment [3], in experiment [4], in experiment [5] and in [6] was “inactive” in each case. The Potency entry in experiment [7], in experiment [8], in experiment [10], in experiment [11], in experiment [12] and in experiment [13] was “inactive” in each case. Further, the Potency result (in [15]; in experiment [14]; with Aromatase (Homo sapiens)) was “inactive” each time. Further, the result in experiment [9] was inactive.

Turning to `Cc1c(C)c2c(c(C)c1O)CC[C@@](C)(CCC[C@H](C)CCC[C@H](C)CCCC(C)C)O2`, the Potency entry in [1], in experiment [2], in experiment [3], in experiment [4], in experiment [5] and in [6] was “inactive” throughout. Moreover, the Potency result in [7], in [8], in experiment [10], in experiment [11], in experiment [12] and in experiment [13] was “inactive” each time. Further, the Potency entry (in experiment [15]; in experiment [14]; with Aromatase (Homo sapiens)) was “inactive” throughout. Also, the result in experiment [9] was inactive.

In the case of `O=C(O)O`, the values for the viability change, negative = cytotoxic in experiment [1] and in experiment [6] were 4.34% [at 7.04 µM] (inactive) and -5.91% [at 8.47 µM] (inactive), respectively. In addition, the activity change, negative = cytotoxicity in experiment [2] was -8.76% [at 8.52 µM] (inactive); in experiment [4] it was -2.06% [at 8.55 µM] (inactive); in experiment [5], -8.19% [at 7.04 µM] (inactive); in experiment [14], -13.4% [at 8.47 µM] (inactive). The activity, negative = cytotoxicity in [3] is -2.82% [at 8.53 µM] (inactive); in [11] it was 16.5% [at 6.72 µM] (inactive). The activity change, negative = cytotoxic in [7] is -0.346% [at 8.44 µM] (inactive). The results for the activation in [9] and in [12] were 0.119% [at 8.08 µM] (inactive) and -2.02% [at 6.71 µM] (inactive), respectively. For the same molecule, the values for the activity, negative = inhibition (in experiment [10]; with Aromatase (Homo sapiens)) were -5.09% [at 6.71 µM] (inactive) and -0.932% [at 8.47 µM] (inactive), respectively. Besides, the activity change, negative = inhibition in experiment [15] was 10.7% [at 8.47 µM] (inactive).

On to `CCc1cccc(CC)c1NC(=O)CN(CC(=O)O)CC(=O)O`, for which the Potency entry in experiment [1], in [2], in experiment [3], in experiment [4], in experiment [5] and in experiment [6] was “inactive” throughout. Besides, the Potency entry in experiment [8], in experiment [10], in experiment [12], in [13], in experiment [15] and in [14] was “inactive” throughout. Also, the Potency entry in the experiment with Aromatase (Homo sapiens) was “inactive”. In addition, the call in [9] was inactive.
